# Reference: PubChem BioAssay (NCATS)
# Inconclusive results are not listed. Entries that show only a call come without a potency. Calls of active or inactive are those of the source. Calls follow the shape of the dose curve; as a rule, active = well fitted activation curve with a large enough effect; inconclusive = small, poorly fitted or top-dose-only effect; inactive = flat fitted curve, though single readings scatter.
# Test: Validation screen for small molecules that induce DNA re-replication in MCF 10A normal breast cells (AID 463097); also: nearly all actives have a fitted effect of over 60% in size
# Conditions: MCF 10A cells, DNA re-replication phenotype imaging; series mostly up to 46.1 µM
# Source text: NIH Molecular Libraries Probe Production Network [MLPCN]
# NIH Chemical Genomics Center [NCGC]
# Assay Provider: Melvin DePamphilis, NICHD, NIH
# Eukaryotic cells normally restrict genome duplication to once per cell division. When this process is aberrant, DNA re-replication occurs when cells reinitiate DNA replication before the first round of replication is complete. DNA re-replication induces the DNA damage response, arrests cell proliferation, and triggers apoptosis. The cell cycle components cyclin A, Cdt-1, Cdc6 and geminin are critical regulators of this process and their misregulation results in DNA re-replication in normal and cancer cells. To identify compounds that induce re-replication in normal cells, an image-based assay was used to measure DNA content of nuclei, as detected by the fluorescent DNA binding dye, Hoechst. Cell nuclei were imaged by a fluorescence scanning plate imager and compounds that induce DNA re-replication were identified by the increase of nuclei with elevated fluorescence intensity.
# For screening, 250 cells in 5 uL/well were dispensed into black clear 1536-well plates (Aurora) using a solenoid-based dispenser. Following transfer of 23 nL compound or DMSO vehicle by a pin tool, the plates were incubated 48 hr at 37 C and 5% CO2. After addition of 1 uL/well Hoescht stain, the plates were incubated 40 min at 37 C, 5% CO2 and total intensity of fluorescent objects (nuclei) were enumerated by an Acumen Explorer Ex3 (TTP LabTech) fluorescence scanning plate imager (405 nm excitation, 500-530 nm emission).
# Keywords: NIH Roadmap, MLPCN, MLI, MLSMR, qHTS, NCGC, DNA replication, cancer
# Potency is read from the fitted curve at half-maximal effect.
row,Structure (SMILES),Potency
1,N[C@H](C(=O)O)[C@H](O)C(=O)O,inactive
2,N[C@H](C(=O)O)c1cc(O)cc(O)c1,inactive
3,Cc1cccc(C)c1OCC(N)C(C)C (stereo not given),inactive
4,NC1(C(=O)O)CCc2cc(C(=O)O)ccc21 (stereo not given),inactive
5,CCCCOc1cc(CC2CNC(=O)N2)ccc1OC (stereo not given),inactive
6,C=CCn1c(=O)c2c(nc(-c3ccc(S(=O)(=O)O)cc3)n2C)n(C)c1=O,inactive
7,O[Si](CCCN1CCCCC1)(c1ccc(F)cc1)C1CCCCC1 (stereo not given),inactive
8,CCCCCCCCCC[Si](C)(C)CCC(=O)NC(Cc1ccc(C)cc1)c1ccccc1 (stereo not given),inactive
9,NC(=O)c1cc[n+](CC2=C(C(=O)O)N3C(=O)[C@@H](NC(=O)[C@@H](c4ccccc4)S(=O)(=O)[O-])[C@H]3SC2)cc1,inactive
10,CC(=O)C(C)=O,inactive
11,COc1cc(C(O)C(=O)O)ccc1O (stereo not given),inactive
12,N=C(N)c1ccc(N)cc1,inactive
13,NC/C=C\C(=O)O,inactive
14,O=C(O)/C(=C/c1c(C(=O)O)[nH]c2cc(Cl)cc(Cl)c12)c1ccccc1,inactive
15,Nc1ccc(-c2ccc3ccccc3n2)cc1,12.6 µM (active)
16,N=C(N)c1ccccc1,inactive
17,O=C(c1ccc2c(c1)OCCO2)N1CCCCC1,inactive
18,[Li+],inactive
19,CCN(CC)CCCCCCCCOC(=O)c1cc(OC)c(OC)c(OC)c1,inactive
20,O=C1Cc2c([nH]c3ccc(Br)cc23)-c2ccccc2N1,6.31 µM (active)

row,Structure (SMILES),Potency
1,CNc1cc(NS(=O)(=O)c2ccc(N)cc2)nc(NC)n1,inactive
2,NC(C(=O)N[C@@H]1C(=O)N2C(C(=O)O)=C(Cl)CS[C@H]12)c1ccccc1 (stereo not given in full),inactive
3,O=c1ccc2c(OCCCCc3ccccc3)c3ccoc3cc2o1,inactive
4,Nc1ncnc2c1ncn2C1CCCO1 (stereo not given),inactive
5,O=C(O)c1cc(=O)cc(C(=O)O)[nH]1,inactive
6,CCCn1c(=O)c2c(ncn2C)n(CCC)c1=O,inactive
7,O=C(OCCN1CCOCC1)C1(c2ccccc2)CCCCC1,inactive
8,N=C(N)SCCN,inactive
9,COc1ccc2c(c1)c(CC(=O)O)c(C)n2Cc1ccc(Cl)cc1,inactive
10,NC(N)=NC(N)=Nc1ccccc1,inactive
11,CCOC(=O)C12CC1/C(=N/O)c1ccccc1O2 (stereo not given),inactive
12,CC(C)(C)c1cc(/C=C(\C#N)C(N)=S)cc(C(C)(C)C)c1O,3.16 µM (active)
13,Nc1ccc(CCNc2ncnc3c2ncn3C2OC(CO)C(O)C2O)cc1 (stereo not given),inactive
14,CCn1c(=O)[nH]c2cc(Cl)c(Cl)cc21,inactive
15,NCCNS(=O)(=O)c1cccc2c(Cl)cccc12,inactive
16,COc1ccccc1N1CCN(CCN(C(=O)c2ccc(F)cc2)c2ccccn2)CC1,inactive
17,N[C@@H](CS(=O)O)C(=O)O,inactive
18,O=c1[nH]ccc2c(O)cccc12,inactive
19,CC(=O)N[C@@H](Cc1c[nH]c2ccccc12)C(=O)OCc1cc(C(F)(F)F)cc(C(F)(F)F)c1,inactive
20,NC1(C(=O)O)CC1,inactive
